Reference: publication PMC7862700, “An all-to-all approach to the identification of sequence-specific readers for epigenetic DNA modifications on cytosine”

Assays:
Assay in all cases: DAPPL (digital affinity profiling via proximity ligation, sequencing); 10 mM Tris-HCl pH 7.5, 50 mM NaCl, 1 mM DTT, 4% glycerol, room temperature, 30 min; GST-TFs on glutathione beads, 16-mer random dsDNA library, 0.1% formaldehyde crosslink after washing; high values mean tight binding
FLI1 = biological target: T1, FLI1 (Homo sapiens, UniProt Q01543 1-452); conditions: protein: recombinant; tags: N-terminal GST; dsDNA, one strand shown
T1 sequence: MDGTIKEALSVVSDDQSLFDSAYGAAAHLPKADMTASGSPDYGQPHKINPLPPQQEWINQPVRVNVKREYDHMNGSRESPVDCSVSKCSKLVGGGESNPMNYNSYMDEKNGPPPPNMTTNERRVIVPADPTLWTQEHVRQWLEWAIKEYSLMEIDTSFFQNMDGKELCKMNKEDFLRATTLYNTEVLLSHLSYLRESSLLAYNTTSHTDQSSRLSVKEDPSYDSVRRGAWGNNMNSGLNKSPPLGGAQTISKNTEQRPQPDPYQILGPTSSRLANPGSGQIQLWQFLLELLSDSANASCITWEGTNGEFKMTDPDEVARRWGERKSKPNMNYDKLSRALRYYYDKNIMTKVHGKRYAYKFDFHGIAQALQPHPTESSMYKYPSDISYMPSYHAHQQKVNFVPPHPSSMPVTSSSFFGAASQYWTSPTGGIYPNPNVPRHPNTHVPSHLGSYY
Method in brief: (§1)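 Pools of DNA-barcoded human transcription factors, expressed in yeast as GST fusions on glutathione beads and combined with a tag-only sample, were incubated with 200 nmole of a 16-mer random double-stranded DNA library. Incubation took 30 min at room temperature in Tris/NaCl/DTT/glycerol buffer and was followed by washing, 0.1% formaldehyde crosslinking, proximity ligation (BsaI/T4 ligase, 1 h, 37 °C), PCR amplification and sequencing on an Illumina NextSeq500. Binding signal is the ratio of a hexamer's read frequency for a factor to its frequency for the tag-only sample.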

ELK1 = biological target: T2, ELK1 (Homo sapiens, UniProt P19419 1-428); conditions: protein: recombinant; tags: N-terminal GST; dsDNA, one strand shown
T2 sequence: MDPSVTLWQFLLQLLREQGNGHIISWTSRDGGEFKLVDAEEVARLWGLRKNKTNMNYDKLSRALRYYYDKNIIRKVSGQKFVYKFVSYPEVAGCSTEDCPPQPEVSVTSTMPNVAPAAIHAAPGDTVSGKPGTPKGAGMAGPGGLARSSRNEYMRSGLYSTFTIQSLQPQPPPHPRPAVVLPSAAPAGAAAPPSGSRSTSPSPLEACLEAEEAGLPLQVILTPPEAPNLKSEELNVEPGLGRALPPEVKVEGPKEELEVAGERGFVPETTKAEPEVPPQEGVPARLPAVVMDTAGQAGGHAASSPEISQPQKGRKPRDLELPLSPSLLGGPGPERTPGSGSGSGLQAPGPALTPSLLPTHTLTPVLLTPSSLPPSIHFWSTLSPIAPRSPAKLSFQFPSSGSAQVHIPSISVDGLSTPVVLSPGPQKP
Method in brief: as §1

GABPA = biological target: T3, GABPA (Homo sapiens, UniProt Q06546 1-454); conditions: protein: recombinant; tags: N-terminal GST; dsDNA, one strand shown
T3 sequence: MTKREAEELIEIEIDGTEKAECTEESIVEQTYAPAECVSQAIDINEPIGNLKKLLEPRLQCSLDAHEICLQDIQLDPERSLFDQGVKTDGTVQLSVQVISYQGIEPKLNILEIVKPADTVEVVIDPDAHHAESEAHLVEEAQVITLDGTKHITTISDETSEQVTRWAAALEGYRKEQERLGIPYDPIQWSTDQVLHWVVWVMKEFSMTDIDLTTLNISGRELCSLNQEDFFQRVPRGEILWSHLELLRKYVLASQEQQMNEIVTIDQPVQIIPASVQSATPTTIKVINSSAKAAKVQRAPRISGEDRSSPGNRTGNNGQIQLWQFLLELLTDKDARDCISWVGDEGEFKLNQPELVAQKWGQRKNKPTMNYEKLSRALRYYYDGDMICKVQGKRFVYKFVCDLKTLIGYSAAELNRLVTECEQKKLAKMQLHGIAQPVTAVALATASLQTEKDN
Method in brief: as §1

ERG = biological target: T4, ERG (Homo sapiens, UniProt P11308 1-479); conditions: protein: recombinant; tags: N-terminal GST; dsDNA, one strand shown
T4 sequence: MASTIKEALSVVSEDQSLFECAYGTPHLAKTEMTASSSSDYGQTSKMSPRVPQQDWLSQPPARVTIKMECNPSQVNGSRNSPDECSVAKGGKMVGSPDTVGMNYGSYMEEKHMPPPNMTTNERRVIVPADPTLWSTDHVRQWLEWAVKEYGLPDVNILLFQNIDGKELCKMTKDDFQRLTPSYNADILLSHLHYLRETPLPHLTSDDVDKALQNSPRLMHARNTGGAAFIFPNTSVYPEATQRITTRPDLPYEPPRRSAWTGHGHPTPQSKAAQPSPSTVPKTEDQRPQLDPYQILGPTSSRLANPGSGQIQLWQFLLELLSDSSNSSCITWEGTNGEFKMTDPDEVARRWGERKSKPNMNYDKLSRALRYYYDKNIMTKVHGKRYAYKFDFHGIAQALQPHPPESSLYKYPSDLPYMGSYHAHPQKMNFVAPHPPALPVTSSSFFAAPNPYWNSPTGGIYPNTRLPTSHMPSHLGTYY
Method in brief: as §1

ELF1 = ELF1 (Homo sapiens, UniProt P32519 1-619); conditions: protein: recombinant; tags: N-terminal GST; dsDNA, one strand shown
Chain of ELF1 (P32519 whole entry): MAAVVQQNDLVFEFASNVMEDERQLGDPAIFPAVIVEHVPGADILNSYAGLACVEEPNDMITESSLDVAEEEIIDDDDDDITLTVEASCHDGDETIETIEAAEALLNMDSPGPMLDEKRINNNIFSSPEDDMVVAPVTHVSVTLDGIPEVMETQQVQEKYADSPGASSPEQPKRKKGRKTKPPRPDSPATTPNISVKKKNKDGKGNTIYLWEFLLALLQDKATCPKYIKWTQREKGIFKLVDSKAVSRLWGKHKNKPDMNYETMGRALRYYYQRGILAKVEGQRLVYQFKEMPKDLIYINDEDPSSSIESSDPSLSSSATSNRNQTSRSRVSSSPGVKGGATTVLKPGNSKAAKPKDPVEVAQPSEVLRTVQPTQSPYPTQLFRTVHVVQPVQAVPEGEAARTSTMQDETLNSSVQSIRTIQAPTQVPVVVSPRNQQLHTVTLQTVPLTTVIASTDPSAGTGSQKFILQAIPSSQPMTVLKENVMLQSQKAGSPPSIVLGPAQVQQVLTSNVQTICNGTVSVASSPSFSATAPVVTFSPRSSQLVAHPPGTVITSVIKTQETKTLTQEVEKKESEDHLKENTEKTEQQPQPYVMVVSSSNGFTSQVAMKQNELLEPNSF
Method in brief: as §1

EHF = biological target: T5, EHF (Homo sapiens, UniProt Q9NZC4 1-300); conditions: protein: recombinant; tags: N-terminal GST; dsDNA, one strand shown
T5 sequence: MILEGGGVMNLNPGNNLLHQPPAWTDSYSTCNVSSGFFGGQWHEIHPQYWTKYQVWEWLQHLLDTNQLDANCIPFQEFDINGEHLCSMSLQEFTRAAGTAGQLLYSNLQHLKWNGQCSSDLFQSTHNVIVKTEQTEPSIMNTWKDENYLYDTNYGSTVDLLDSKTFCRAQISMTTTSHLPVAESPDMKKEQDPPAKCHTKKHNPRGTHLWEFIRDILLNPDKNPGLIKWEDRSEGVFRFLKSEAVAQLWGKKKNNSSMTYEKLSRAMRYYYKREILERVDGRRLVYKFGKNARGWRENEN
Method in brief: as §1

SPI1 = SPI1 (Homo sapiens, UniProt P17947 1-270); conditions: protein: recombinant; tags: N-terminal GST; dsDNA, one strand shown
Method in brief: as §1

SPIB = SPIB (Homo sapiens, UniProt Q01892 1-262); conditions: protein: recombinant; tags: N-terminal GST; dsDNA, one strand shown
Chain of SPIB (Q01892 whole entry): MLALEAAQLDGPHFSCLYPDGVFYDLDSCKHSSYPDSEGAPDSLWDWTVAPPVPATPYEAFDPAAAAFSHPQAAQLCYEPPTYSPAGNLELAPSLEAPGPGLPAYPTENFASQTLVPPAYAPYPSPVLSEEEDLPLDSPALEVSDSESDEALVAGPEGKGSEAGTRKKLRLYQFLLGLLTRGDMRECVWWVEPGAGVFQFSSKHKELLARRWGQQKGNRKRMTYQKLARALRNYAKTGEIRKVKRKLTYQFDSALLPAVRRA
Method in brief: as §1

ELK3 = biological target: T6, ELK3 (Homo sapiens, UniProt P41970 1-407); conditions: protein: recombinant; tags: N-terminal GST; dsDNA, one strand shown
T6 sequence: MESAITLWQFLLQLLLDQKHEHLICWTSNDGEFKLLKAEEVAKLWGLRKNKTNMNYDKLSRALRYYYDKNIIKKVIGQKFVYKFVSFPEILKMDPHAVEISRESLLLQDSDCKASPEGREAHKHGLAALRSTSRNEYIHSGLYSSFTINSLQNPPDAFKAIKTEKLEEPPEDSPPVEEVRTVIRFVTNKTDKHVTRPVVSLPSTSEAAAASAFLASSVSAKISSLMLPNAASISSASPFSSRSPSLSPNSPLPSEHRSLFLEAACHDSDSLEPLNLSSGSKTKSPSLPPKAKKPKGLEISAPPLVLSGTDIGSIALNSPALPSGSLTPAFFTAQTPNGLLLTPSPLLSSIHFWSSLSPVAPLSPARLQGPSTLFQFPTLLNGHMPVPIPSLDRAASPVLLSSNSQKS
Method in brief: as §1

FEV = biological target: T7, FEV (Homo sapiens, UniProt Q99581 1-238); conditions: protein: recombinant; tags: N-terminal GST; dsDNA, one strand shown
T7 sequence: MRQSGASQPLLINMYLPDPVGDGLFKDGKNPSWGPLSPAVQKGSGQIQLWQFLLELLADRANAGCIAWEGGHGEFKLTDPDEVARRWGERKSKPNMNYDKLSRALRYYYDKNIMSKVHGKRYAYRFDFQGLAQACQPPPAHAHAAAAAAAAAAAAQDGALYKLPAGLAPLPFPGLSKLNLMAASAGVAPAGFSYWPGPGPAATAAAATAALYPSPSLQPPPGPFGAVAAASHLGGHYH
Method in brief: as §1

ETV5 = ETV5 (Homo sapiens, UniProt P41161 1-510); conditions: protein: recombinant; tags: N-terminal GST; dsDNA, one strand shown
Chain of ETV5 (P41161 whole entry): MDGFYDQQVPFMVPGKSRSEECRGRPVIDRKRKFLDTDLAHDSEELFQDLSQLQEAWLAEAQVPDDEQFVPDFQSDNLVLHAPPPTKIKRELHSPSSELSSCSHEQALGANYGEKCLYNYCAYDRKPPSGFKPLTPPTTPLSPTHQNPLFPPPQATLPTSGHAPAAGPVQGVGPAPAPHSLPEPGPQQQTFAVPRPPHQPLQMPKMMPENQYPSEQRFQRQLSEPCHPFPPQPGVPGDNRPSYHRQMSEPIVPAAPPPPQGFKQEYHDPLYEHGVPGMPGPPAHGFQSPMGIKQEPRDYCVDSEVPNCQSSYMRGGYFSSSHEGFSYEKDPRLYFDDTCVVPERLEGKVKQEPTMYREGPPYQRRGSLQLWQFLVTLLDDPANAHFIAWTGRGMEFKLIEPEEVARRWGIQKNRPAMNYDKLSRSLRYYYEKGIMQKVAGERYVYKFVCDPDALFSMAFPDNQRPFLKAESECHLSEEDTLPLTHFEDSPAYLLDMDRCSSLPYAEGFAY
Method in brief: as §1

HSF1 = HSF1 (Homo sapiens, UniProt Q00613 1-529); conditions: protein: recombinant; tags: N-terminal GST; chain copies: 3; dsDNA, one strand shown
Chain of HSF1 (Q00613 whole entry): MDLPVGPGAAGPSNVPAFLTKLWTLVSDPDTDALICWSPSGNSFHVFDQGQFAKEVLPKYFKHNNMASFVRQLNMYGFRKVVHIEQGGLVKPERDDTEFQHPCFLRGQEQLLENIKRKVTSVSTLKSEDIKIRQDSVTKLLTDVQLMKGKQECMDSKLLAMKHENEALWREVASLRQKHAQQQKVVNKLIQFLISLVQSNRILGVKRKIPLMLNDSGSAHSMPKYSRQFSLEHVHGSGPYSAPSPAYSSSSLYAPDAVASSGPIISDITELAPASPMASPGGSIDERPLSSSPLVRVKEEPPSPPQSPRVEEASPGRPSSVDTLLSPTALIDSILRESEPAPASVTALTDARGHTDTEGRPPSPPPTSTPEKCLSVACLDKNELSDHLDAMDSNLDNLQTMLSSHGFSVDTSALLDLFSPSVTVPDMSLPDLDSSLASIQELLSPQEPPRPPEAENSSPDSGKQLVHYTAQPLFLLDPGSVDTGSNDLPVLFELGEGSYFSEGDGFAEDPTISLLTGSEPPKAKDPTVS
Method in brief: as §1

SPIC = biological target: T8, SPIC (Homo sapiens, UniProt Q8N5J4 1-248); conditions: protein: recombinant; tags: N-terminal GST; dsDNA, one strand shown
T8 sequence: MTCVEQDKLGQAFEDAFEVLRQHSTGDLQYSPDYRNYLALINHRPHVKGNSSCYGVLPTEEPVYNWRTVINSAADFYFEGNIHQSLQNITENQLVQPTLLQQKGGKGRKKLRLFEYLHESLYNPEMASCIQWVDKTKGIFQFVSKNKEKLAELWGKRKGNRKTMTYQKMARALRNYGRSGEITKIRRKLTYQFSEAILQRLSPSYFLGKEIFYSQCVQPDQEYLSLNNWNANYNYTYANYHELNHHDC
Method in brief: as §1

ELF4 = ELF4 (Homo sapiens, UniProt Q99607 1-663); conditions: protein: recombinant; tags: N-terminal GST; dsDNA, one strand shown
Chain of ELF4 (Q99607 whole entry): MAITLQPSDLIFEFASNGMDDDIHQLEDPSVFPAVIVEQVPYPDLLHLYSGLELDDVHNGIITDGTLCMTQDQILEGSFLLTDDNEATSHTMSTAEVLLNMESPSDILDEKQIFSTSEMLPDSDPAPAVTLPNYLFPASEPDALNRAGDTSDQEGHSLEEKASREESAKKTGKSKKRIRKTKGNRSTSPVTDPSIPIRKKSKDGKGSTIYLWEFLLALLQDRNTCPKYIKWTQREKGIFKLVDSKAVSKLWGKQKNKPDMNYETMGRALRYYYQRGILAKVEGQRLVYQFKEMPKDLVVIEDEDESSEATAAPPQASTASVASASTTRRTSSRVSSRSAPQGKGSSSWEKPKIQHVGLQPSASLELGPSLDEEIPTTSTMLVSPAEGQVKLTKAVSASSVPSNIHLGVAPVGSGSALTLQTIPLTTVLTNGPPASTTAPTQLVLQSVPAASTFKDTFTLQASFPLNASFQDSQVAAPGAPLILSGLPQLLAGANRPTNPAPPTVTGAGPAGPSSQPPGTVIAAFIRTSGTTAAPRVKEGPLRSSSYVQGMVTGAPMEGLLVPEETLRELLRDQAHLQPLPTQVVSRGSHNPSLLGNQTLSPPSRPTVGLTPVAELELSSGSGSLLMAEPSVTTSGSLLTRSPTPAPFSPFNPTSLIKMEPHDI
Method in brief: as §1

ELK4 = biological target: T9, ELK4 (Homo sapiens, UniProt P28324-2 1-405); conditions: protein: recombinant; tags: N-terminal GST; dsDNA, one strand shown
T9 sequence: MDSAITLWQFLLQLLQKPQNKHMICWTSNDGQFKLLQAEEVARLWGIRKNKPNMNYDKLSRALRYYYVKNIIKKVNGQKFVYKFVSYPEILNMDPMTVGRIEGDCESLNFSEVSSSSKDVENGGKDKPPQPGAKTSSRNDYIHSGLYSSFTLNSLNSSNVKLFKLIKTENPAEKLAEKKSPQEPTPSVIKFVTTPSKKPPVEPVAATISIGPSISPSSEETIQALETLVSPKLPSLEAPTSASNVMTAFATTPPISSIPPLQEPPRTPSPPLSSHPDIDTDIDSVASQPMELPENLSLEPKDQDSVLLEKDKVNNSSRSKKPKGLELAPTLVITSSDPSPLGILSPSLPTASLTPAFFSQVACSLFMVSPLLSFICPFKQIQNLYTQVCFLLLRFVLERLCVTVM
Method in brief: as §1

ETV2 = biological target: T10, ETV2 (Homo sapiens, UniProt O00321 1-342); conditions: protein: recombinant; tags: N-terminal GST; dsDNA, one strand shown
T10 sequence: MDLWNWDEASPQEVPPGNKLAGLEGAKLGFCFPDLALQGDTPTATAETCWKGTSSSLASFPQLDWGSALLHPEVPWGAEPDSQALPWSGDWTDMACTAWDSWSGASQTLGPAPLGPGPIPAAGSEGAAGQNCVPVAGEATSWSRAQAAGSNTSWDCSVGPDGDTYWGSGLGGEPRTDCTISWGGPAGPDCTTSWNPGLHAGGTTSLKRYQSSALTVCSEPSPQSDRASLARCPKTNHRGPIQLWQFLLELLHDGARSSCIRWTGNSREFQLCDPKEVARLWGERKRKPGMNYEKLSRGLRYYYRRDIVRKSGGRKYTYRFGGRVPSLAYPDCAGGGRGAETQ
Method in brief: as §1

ELF3 = biological target: T11, ELF3 (Homo sapiens, UniProt P78545 1-371); conditions: protein: recombinant; tags: N-terminal GST; dsDNA, one strand shown
T11 sequence: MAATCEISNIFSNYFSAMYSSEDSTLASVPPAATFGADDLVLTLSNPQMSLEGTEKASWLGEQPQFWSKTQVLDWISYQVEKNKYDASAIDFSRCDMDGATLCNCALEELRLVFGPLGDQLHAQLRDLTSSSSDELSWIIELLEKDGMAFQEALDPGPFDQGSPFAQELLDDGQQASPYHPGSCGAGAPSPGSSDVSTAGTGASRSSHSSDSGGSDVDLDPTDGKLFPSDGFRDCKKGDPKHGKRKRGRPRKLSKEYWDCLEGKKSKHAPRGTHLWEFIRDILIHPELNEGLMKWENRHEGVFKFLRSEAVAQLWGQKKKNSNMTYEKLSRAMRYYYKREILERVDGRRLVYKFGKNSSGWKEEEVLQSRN
Method in brief: as §1

CRX = CRX (Homo sapiens, UniProt O43186 1-299); conditions: protein: recombinant; tags: N-terminal GST; dsDNA, one strand shown
Chain of CRX (O43186 whole entry): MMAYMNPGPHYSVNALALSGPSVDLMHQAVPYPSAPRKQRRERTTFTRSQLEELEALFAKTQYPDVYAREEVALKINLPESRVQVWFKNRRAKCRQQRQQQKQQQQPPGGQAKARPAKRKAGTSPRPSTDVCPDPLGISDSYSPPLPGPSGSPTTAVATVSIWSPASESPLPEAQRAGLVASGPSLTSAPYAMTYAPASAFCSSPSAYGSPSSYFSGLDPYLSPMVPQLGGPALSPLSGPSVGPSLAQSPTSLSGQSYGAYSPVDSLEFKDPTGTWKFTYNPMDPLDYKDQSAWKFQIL
Method in brief: as §1

ETV1 = ETV1 (Homo sapiens, UniProt P50549 1-477); conditions: protein: recombinant; tags: N-terminal GST; dsDNA, one strand shown
Chain of ETV1 (P50549 whole entry): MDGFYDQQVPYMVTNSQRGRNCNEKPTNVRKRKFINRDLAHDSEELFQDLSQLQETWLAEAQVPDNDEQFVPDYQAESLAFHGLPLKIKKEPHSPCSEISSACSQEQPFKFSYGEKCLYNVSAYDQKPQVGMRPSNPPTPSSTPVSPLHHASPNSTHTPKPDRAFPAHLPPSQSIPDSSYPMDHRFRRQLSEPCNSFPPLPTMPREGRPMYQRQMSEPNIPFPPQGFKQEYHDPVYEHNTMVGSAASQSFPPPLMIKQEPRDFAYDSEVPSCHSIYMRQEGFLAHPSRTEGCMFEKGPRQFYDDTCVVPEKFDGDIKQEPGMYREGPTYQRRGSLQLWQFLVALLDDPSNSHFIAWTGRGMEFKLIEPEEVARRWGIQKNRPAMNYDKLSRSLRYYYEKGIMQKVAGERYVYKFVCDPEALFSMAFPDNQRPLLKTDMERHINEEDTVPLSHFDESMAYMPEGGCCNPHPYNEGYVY
Method in brief: as §1

ATCGCC
binding signal (FLI1): 1.28 fold enrichment (6-mer frequency, TF over GST control)
binding signal (ELK1): 1.36 fold enrichment (6-mer frequency, TF over GST control)
binding signal (GABPA): 1.27 fold enrichment (6-mer frequency, TF over GST control)
binding signal (ERG): 1.29 fold enrichment (6-mer frequency, TF over GST control)
binding signal (ELF1): 1.23 fold enrichment (6-mer frequency, TF over GST control)
binding signal (EHF): 1.37 fold enrichment (6-mer frequency, TF over GST control)
binding signal (SPI1): 1.22 fold enrichment (6-mer frequency, TF over GST control)
binding signal (SPIB): 1.29 fold enrichment (6-mer frequency, TF over GST control)
binding signal (ELK3): 1.27 fold enrichment (6-mer frequency, TF over GST control)
binding signal (FEV): 1.24 fold enrichment (6-mer frequency, TF over GST control)
binding signal (ETV5): 1.23 fold enrichment (6-mer frequency, TF over GST control)
binding signal (HSF1): 1.28 fold enrichment (6-mer frequency, TF over GST control)
binding signal (SPIC): 1.31 fold enrichment (6-mer frequency, TF over GST control)
binding signal (ELF4): 1.24 fold enrichment (6-mer frequency, TF over GST control)
binding signal (ELK4): 1.28 fold enrichment (6-mer frequency, TF over GST control)
binding signal (ETV2): 1.2 fold enrichment (6-mer frequency, TF over GST control)
binding signal (ELF3): 1.12 fold enrichment (6-mer frequency, TF over GST control)
binding signal (CRX): 1.4 fold enrichment (6-mer frequency, TF over GST control)
binding signal (ETV1): 1.32 fold enrichment (6-mer frequency, TF over GST control)
